Measured values published in PubChem BioAssay (EPA / NIEHS).
Calls of active or inactive are those of the source. How the source made its calls: active means hit-call score of the fitted dose curve at least 0.9, where 1 is the maximum; inactive means score below 0.9.

Read-out: not listed separately
Assay: BSK_CASM3C_SRB: Viability Assessment in the BioMAP Diversity Plus: CASM3C Assay (AID 2283050);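 further: total protein by SRB staining as cytotoxicity measure in parallel cultures; cells exposed to compound for 24 h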
Details: primary human coronary artery smooth muscle cells
In the case of c1ccc2ncccc2c1, the outcome is reported as “inactive”.
With CC(C)c1nnc2ccc(-c3ocnc3-c3cc(F)ccc3F)cn12 the outcome was “inactive”.
For CCCCCCCCN(C)C, the outcome was “inactive”.
For O=C(NO)C1(NS(=O)(=O)c2ccc(Oc3ccc(F)cc3)cc2)CCOCC1, the outcome was “inactive”.
For O=C(O)[C@H](O)[C@@H](O)C(=O)O, the outcome was “inactive”.
In the case of CC(C)CCCCCCOC(=O)C1CCCCC1C(=O)OCCCCCCC(C)C (stereo unspecified), the outcome is reported as “inactive”.
With NC(=O)NN=Cc1ccc([N+](=O)[O-])o1 the outcome was “inactive”.
With OCc1ccccc1 the outcome was “inactive”.
With OC(CCl)CCl the outcome was “inactive”.
For NC(=O)N(O)[C@@H]1COc2cc(OCc3ccccc3)ccc21, the outcome was “inactive”.
In the case of Cc1ncc([C@@H](CCCCCCc2ccc3c(n2)NCCC3)CC(=O)O)cn1, the outcome is reported as “inactive”.
In the case of CCCCCCCCCCCCCCCCOS(=O)(=O)O, the outcome is reported as “inactive”.
With COc1cc(C(C)C)c2c(c1)S(=O)(=O)N(COc1cc(=O)n3cccc(OCCN4CCCCC4)c3n1)C2=O the outcome was “inactive”.
For CC(=O)c1ccccc1, the outcome was “inactive”.
With CCCCOC(=O)c1ccccc1 the outcome was “inactive”.
In the case of Cc1nc(-c2ccccn2)ncc1C(=O)Nn1cc(C)c2cc(F)ccc21, the outcome is reported as “inactive”.
In the case of CC[C@H](C)C(=O)O[C@H]1C[C@H](O)C=C2C=C[C@H](C)[C@H](CC[C@@H](O)C[C@@H](O)CC(=O)O)[C@H]21, the outcome is reported as “inactive”.
With C=CCc1cc(S(=O)(=O)c2ccc(O)c(CC=C)c2)ccc1O the AC50 was 31.2 µM (active).
In the case of CCc1ccc(O)c(C(C)(C)C)c1, the outcome is reported as “inactive”.
In the case of OCCC(F)(F)C(F)(F)C(F)(F)C(F)(F)F, the outcome is reported as “inactive”.
In the case of OCc1c[nH]c2ccccc12, the outcome is reported as “inactive”.
For CCCCCCOC(=O)CC(CC(=O)OCCCCCC)(OC(=O)CCC)C(=O)OCCCCCC, the outcome was “inactive”.
In the case of OCCOCCOCCO, the outcome is reported as “inactive”.
With CCc1cccc(CC)c1N the outcome was “inactive”.
For COCc1nnc(-c2ccc[n+]([O-])c2)n1-c1c(Cl)c(Cl)cc2[nH]c(=O)c(=O)[nH]c12, the outcome was “inactive”.
For NC(=O)N1c2ccccc2C=Cc2ccccc21, the outcome was “inactive”.
In the case of FC(F)=C(F)C(F)(F)C(F)(F)C(F)(F)C(F)(F)C(F)(F)C(F)(F)F, the outcome is reported as “inactive”.

Read-out: Thrombomodulin, THBD (gene 7056)
Assay: BSK_CASM3C_Thrombomodulin: BioMAP Diversity Plus: CASM3C Assay for Thrombomodulin Biomarker Activity (AID 2283051);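 further: thrombomodulin protein level measured by ELISA 24 h after dosing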
Details: primary human coronary artery smooth muscle cells; actives raise or lower the signal
For c1ccc2ncccc2c1, the outcome was “inactive”.
For CC(C)c1nnc2ccc(-c3ocnc3-c3cc(F)ccc3F)cn12, the outcome was “inactive”.
For CCCCCCCCN(C)C, the outcome was “inactive”.
For O=C(NO)C1(NS(=O)(=O)c2ccc(Oc3ccc(F)cc3)cc2)CCOCC1, the outcome was “inactive”.
In the case of O=C(O)[C@H](O)[C@@H](O)C(=O)O, the outcome is reported as “inactive”.
With CC(C)CCCCCCOC(=O)C1CCCCC1C(=O)OCCCCCCC(C)C (stereo unspecified) the outcome was “inactive”.
With NC(=O)NN=Cc1ccc([N+](=O)[O-])o1 the outcome was “inactive”.
For OCc1ccccc1, the outcome was “inactive”.
With OC(CCl)CCl the outcome was “inactive”.
With NC(=O)N(O)[C@@H]1COc2cc(OCc3ccccc3)ccc21 the outcome was “inactive”.
In the case of Cc1ncc([C@@H](CCCCCCc2ccc3c(n2)NCCC3)CC(=O)O)cn1, the outcome is reported as “inactive”.
In the case of CCCCCCCCCCCCCCCCOS(=O)(=O)O, the outcome is reported as “inactive”.
For COc1cc(C(C)C)c2c(c1)S(=O)(=O)N(COc1cc(=O)n3cccc(OCCN4CCCCC4)c3n1)C2=O, the outcome was “inactive”.
With CC(=O)c1ccccc1 the outcome was “inactive”.
For CCCCOC(=O)c1ccccc1, the outcome was “inactive”.
For Cc1nc(-c2ccccn2)ncc1C(=O)Nn1cc(C)c2cc(F)ccc21, the AC50 was 20 µM (active).
With CC[C@H](C)C(=O)O[C@H]1C[C@H](O)C=C2C=C[C@H](C)[C@H](CC[C@@H](O)C[C@@H](O)CC(=O)O)[C@H]21 the AC50 was 15.3 µM (active).
In the case of C=CCc1cc(S(=O)(=O)c2ccc(O)c(CC=C)c2)ccc1O, the outcome is reported as “inactive”.
With CCc1ccc(O)c(C(C)(C)C)c1 the outcome was “inactive”.
With OCCC(F)(F)C(F)(F)C(F)(F)C(F)(F)F the outcome was “inactive”.
With OCc1c[nH]c2ccccc12 the AC50 was 0.184 µM (active).
With CCCCCCOC(=O)CC(CC(=O)OCCCCCC)(OC(=O)CCC)C(=O)OCCCCCC the outcome was “inactive”.
In the case of OCCOCCOCCO, the outcome is reported as “inactive”.
In the case of CCc1cccc(CC)c1N, the outcome is reported as “inactive”.
For COCc1nnc(-c2ccc[n+]([O-])c2)n1-c1c(Cl)c(Cl)cc2[nH]c(=O)c(=O)[nH]c12, the outcome was “inactive”.
In the case of NC(=O)N1c2ccccc2C=Cc2ccccc21, the outcome is reported as “inactive”.
In the case of FC(F)=C(F)C(F)(F)C(F)(F)C(F)(F)C(F)(F)C(F)(F)C(F)(F)F, the outcome is reported as “inactive”.

Read-out: Tissue Factor, F3 (gene 2152)
Assay: BSK_CASM3C_TissueFactor: BioMAP Diversity Plus: CASM3C Assay for Tissue Factor Biomarker Activity (AID 2283052);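 further: cell surface tissue factor protein level read by ELISA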
Details: primary human coronary artery smooth muscle cells; actives raise or lower the signal
In the case of c1ccc2ncccc2c1, the outcome is reported as “inactive”.
In the case of CC(C)c1nnc2ccc(-c3ocnc3-c3cc(F)ccc3F)cn12, the outcome is reported as “inactive”.
For CCCCCCCCN(C)C, the outcome was “inactive”.
With O=C(NO)C1(NS(=O)(=O)c2ccc(Oc3ccc(F)cc3)cc2)CCOCC1 the outcome was “inactive”.
In the case of O=C(O)[C@H](O)[C@@H](O)C(=O)O, the outcome is reported as “inactive”.
In the case of CC(C)CCCCCCOC(=O)C1CCCCC1C(=O)OCCCCCCC(C)C (stereo unspecified), the outcome is reported as “inactive”.
For NC(=O)NN=Cc1ccc([N+](=O)[O-])o1, the outcome was “inactive”.
For OCc1ccccc1, the outcome was “inactive”.
With OC(CCl)CCl the outcome was “inactive”.
For NC(=O)N(O)[C@@H]1COc2cc(OCc3ccccc3)ccc21, the outcome was “inactive”.
With Cc1ncc([C@@H](CCCCCCc2ccc3c(n2)NCCC3)CC(=O)O)cn1 the outcome was “inactive”.
In the case of CCCCCCCCCCCCCCCCOS(=O)(=O)O, the outcome is reported as “inactive”.
With COc1cc(C(C)C)c2c(c1)S(=O)(=O)N(COc1cc(=O)n3cccc(OCCN4CCCCC4)c3n1)C2=O the outcome was “inactive”.
For CC(=O)c1ccccc1, the outcome was “inactive”.
With CCCCOC(=O)c1ccccc1 the outcome was “inactive”.
In the case of Cc1nc(-c2ccccn2)ncc1C(=O)Nn1cc(C)c2cc(F)ccc21, the outcome is reported as “inactive”.
For CC[C@H](C)C(=O)O[C@H]1C[C@H](O)C=C2C=C[C@H](C)[C@H](CC[C@@H](O)C[C@@H](O)CC(=O)O)[C@H]21, the outcome was “inactive”.
With C=CCc1cc(S(=O)(=O)c2ccc(O)c(CC=C)c2)ccc1O the AC50 was 36.7 µM (active).
In the case of CCc1ccc(O)c(C(C)(C)C)c1, the outcome is reported as “inactive”.
With OCCC(F)(F)C(F)(F)C(F)(F)C(F)(F)F the outcome was “inactive”.
For OCc1c[nH]c2ccccc12, the outcome was “inactive”.
For CCCCCCOC(=O)CC(CC(=O)OCCCCCC)(OC(=O)CCC)C(=O)OCCCCCC, the outcome was “inactive”.
In the case of OCCOCCOCCO, the outcome is reported as “inactive”.
With CCc1cccc(CC)c1N the outcome was “inactive”.
With COCc1nnc(-c2ccc[n+]([O-])c2)n1-c1c(Cl)c(Cl)cc2[nH]c(=O)c(=O)[nH]c12 the outcome was “inactive”.
In the case of NC(=O)N1c2ccccc2C=Cc2ccccc21, the outcome is reported as “inactive”.
For FC(F)=C(F)C(F)(F)C(F)(F)C(F)(F)C(F)(F)C(F)(F)C(F)(F)F, the outcome was “inactive”.
